AMA1-RON2 inh = qHTS for Inhibitors of AMA1-RON; Towards Development of Antimalarial Drug Lead: Primary Screen | AlphaScreen AMA1-biotinylated RON2 peptide binding | Potency, µM (highest dose often 58.2 µM), without a hit: at the highest dose activity change, negative = inhibition, usual class: inhibitors | 360,000 tested, 0.2% active; active = well fitted inhibition curve with a large enough effect; inconclusive = small, poorly fitted or top-dose-only effect; inactive = no such curve, though single readings can be large or run the other way;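 note: potency is the fitted concentration of half-maximal effect; 0% = vehicle wells and -100% = peptide control; nearly all actives have a fitted effect of over 45% in size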
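AMA1 (3D7) with his tag at 25 nM final met compounds first, then biotinylated RON2 peptide at 25 nM; detection used donor plus acceptor beads, 10 µg/mL apiece, read by AlphaScreen after 30 min at room temperature.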
NS1 function inh = qHTS Assay for Inhibitors of Influenza NS1 Protein Function; Potency, µM (highest dose often 46.1 µM), for the others: at the top dose activity, positive = more growth; 270,000 tested, 0.4% active; note: potency is the fitted concentration of half-maximal effect; actives are rising curves; nearly all actives have a fitted effect of over 50% in size
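S. cerevisiae expressing influenza A NS1, grown in glucose, washed, then diluted 1:100 into pH 6.0 -URA galactose medium with 23 nl compound. Growth recovery read as OD600; NS1-free strain serves as control.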
SARS PLpro yeast = qHTS of Yeast-based Assay for SARS-CoV PLP; S. cerevisiae expressing SARS-CoV PLpro, growth rescue; Potency, µM (titrated, usually from 32.9 µM), for inactives: top-dose activity, positive = growth rescue, hits mostly activators; 330,000 tested, 0.19% active; note: potency is the fitted concentration of half-maximal effect; 0% is about no effect; nearly all actives have a fitted effect of over 55% in size
Flu NS1 inh = Assay for Inhibitors of Influenza NS1 Protein Function: Hit Validation; activity change, negative = inhibition, % at 32.9 µM; 1,400 tested, under 10 active; shares compounds with NS1 function inh; influenza NS1 function cell assay, 15-point titration; note: 0% is about no effect
PR8 titer = Assay for Inhibitors of Influenza NS1 Protein Function: Influenza virus replication assay in MDCK cells infected with virus A/PR/8/34. virus titer (log TCID50), log10 TCID50 at 5 µM. 95 tested, 30% active. MDCK infected influenza A/PR/8/34, virus titer TCID50; stronger effect = lower value. shares compounds with NS1 function inh; call rule not given here
Active calls of the source: *; ? = inconclusive; / = no result given; [ ] = dose if it differs, or a comment. An excerpt weighted towards active compounds, which were near 0.65% of everything screened. Unless noted, calls come from the whole dose curve.

SMILES | AMA1-RON2 inh | NS1 function inh | SARS PLpro yeast | Flu NS1 inh | others
O=C(NCC1CCCO1)C1CCCN1C(=O)Nc1ccc(Cl)cc1 (configuration not stated) | 8% | 6% | 1% | /
CCN1C(=O)c2ccccc2S(=O)c2ccc(C(=O)N3CCOCC3)cc21 (configuration not stated) | 11% | 0% | 1% | /
Nc1ncnc2nc(SCC(=O)Nc3ccccc3F)[nH]c12 | 12% | 21% | 1% | /
CC1(C)CC2CC(C)(CN2S(=O)(=O)c2ccc(C(=O)Nc3cccc(S(=O)(=O)N4CCOCC4)c3)cc2)C1 (configuration not stated) | -1% | 13µM* | 27% | 14
COc1ccccc1-c1cc(C(=O)N2CCc3ccccc3C2)no1 | / | -84% | / | /
O=C(COc1ccc(Cl)cc1)N1CCN(c2ccc([N+](=O)[O-])c(N3CCCCC3)c2)CC1 | -27% | 11µM* | -1% | ?
COCC(=O)N1C[C@H]2CON(C)[C@H]2C[C@H]1c1ccc(N2CCCCC2)cc1 | 3% | / | / | /
N#CCOC(=O)C1CCN(S(=O)(=O)c2ccc3c(c2)OCCO3)CC1 | 15% | / | 1% | /
COc1ccc(NS(=O)(=O)c2ccc(C)c(C(=O)N3CCCCCCC3)c2)cc1 | 0% | / | 3% | /
Cc1ccc2c(CNCc3ccccc3)cc(=O)oc2c1 | -16% | -3% | -13% | /
O=[N+]([O-])c1ccc(N2CCN(S(=O)(=O)c3ccccc3[N+](=O)[O-])CC2)cc1NCc1cccnc1 | -9% | 14µM* | 6% | 31
Nc1ccc2nc(SCC(=O)Nc3ccc(N4CCOCC4)c(Cl)c3)sc2c1 | -21% | 10µM* | 8% | -6
CCCCC1=CC2=CC(=O)C(C)(OC(=O)CC)C(=O)C2=CN1CCc1ccccn1 (configuration not stated) | 0% | ? | -3% | 8
O=C(CNC(=O)C(c1ccccc1)c1ccccc1)N/N=C\c1ccc(C(=O)O)cc1 | -3% | ? | 5% | 8
O=C1NC(=O)C(Nc2cccc3ccccc23)S1 (configuration not stated) | 8% | -11% | -19% | /
Cc1cccc(C(=O)NN2C(=O)C3C(c4ccccc4)C=CC(c4ccccc4)C3C2=O)c1 (configuration not stated) | -5% | 3.2µM* | -8% | -1
COC(=O)c1c(NC(=S)Nc2cc(OC)c(Cl)cc2OC)sc2c1CCCCC2 | 9% | 11µM* | -1% | 5 | PR8 titer=8.5
O=C1c2cccc3cc(Br)cc(c23)C(=O)N1Nc1ccc(Br)cc1 | 7% | 10% | -9% | /
Oc1ccc(COc2cccc3ccccc23)c2cccnc12 | / | / | -2% | /
Cc1ccc(OCc2nnc(SC(C)C(=O)O)n2Cc2ccccc2)cc1 (configuration not stated) | 4% | 0% | -1% | /
COc1ccc(-c2csc(C3=C(O)CN(Cc4ccc(Cl)cc4)C3=N)n2)cc1OC | 0% | -1% | 0% | /
CCOC(=O)c1c(NC(=S)Nc2cc([N+](=O)[O-])ccc2OC)sc2c1CCCCC2 | / | 22% | 24% | /
C#CCOC(=O)/C(=C/C=C/c1ccccc1)NC(=O)c1ccccc1 | -1% | -7% | 13% | /
Cc1ccc(CC(=O)Nc2ccc(S(=O)(=O)N3CCOCC3)cc2)cc1 | 0% | ? | -3% | -27
Cc1cc2nnc(SCC(=O)Nc3cc(S(=O)(=O)N4CCOCC4)ccc3Cl)n2c2ccccc12 | 9%[2.32 µM] | 10µM* | 14% | 19
SMILES | AMA1-RON2 inh | NS1 function inh | SARS PLpro yeast | Flu NS1 inh | others
Cc1ccccc1S(=O)(=O)Nc1nc2ccccc2nc1N1CCc2ccccc2C1 | 10% | 18µM* | -18% | -7
COc1ccc(C(=O)N/C(=C/c2cccc3ccccc23)C(=O)NCCc2c[nH]c3ccccc23)cc1OC | -12% | 11µM* | 23% | ?
Cc1cccc(-n2ccnc2SCC(=O)Nc2nnc(C)s2)c1 | 1% | -16% | 6% | /
O=C1CSC(=S)N1N=Cc1ccccc1O | 36% | / | / | /
Nc1ccc(C(=O)N/N=C/c2cn(Cc3ccc(F)cc3)c3ccccc23)cc1 | 21% | 13% | -1% | /
CCN(CC)C(=O)c1sc2nc(-c3cccs3)cc(-c3ccc(Cl)cc3)c2c1N | 21% | 4.5µM* | 2% | ?
CC1CN(CCCCOc2cccc(Oc3ccccc3)c2)CC(C)O1 (configuration not stated) | -10% | -4% | -2% | /
CC(=O)c1ccc(NC(=O)C(C)OC(=O)c2ccc(NS(=O)(=O)c3ccc(F)c(F)c3)cc2)cc1 (configuration not stated) | -3%[11.6 µM] | 11µM* | 14% | 16
COc1ccc(N(C(=O)c2snc(C(N)=O)c2N)C(C(=O)NC2CCCC2)c2ccc(OC)c(OC)c2)cc1 (configuration not stated) | -10% | ? | -3% | /
Cc1cccc(NC(=O)COC(=O)CN2C(=O)c3ccccc3C2=O)c1 | 6% | / | / | /
O=C(c1ccccc1)n1c(=S)nc2ccccn21 | -20% | -14% | -6% | /
CN(Cc1ccccc1F)C(=O)CCNC(=O)c1ccc(C(C)(C)C)cc1 | -4% | / | -2% | /
CCNC(=S)Nc1ccc(Cl)cc1 | -1% | 11% | 25% | /
CCOC(=O)Nc1ccc2c(CN3CCN(S(=O)(=O)c4ccccc4)CC3)cc(=O)oc2c1 | 4% | 8.9µM* | ? | 4
Cc1cc(Nc2cc(F)ccc2C)n2nc(C)nc2n1 | 0% | 7% | -20% | /
[O-][n+]1nc2ccccc2c2ccccc21 | -29% | / | / | /
Cc1cccc(NC(=O)CNC(=O)c2ccc3nc[nH]c3c2)c1C | -18% | / | 1% | /
CC(C)CNC(=S)N(CCCN(C)C)Cc1cc2cc3c(cc2[nH]c1=O)OCCO3 | 11% | 5% | 2% | /
CSc1ccc(/C=C2\C(=N)N3N=C(CC(=O)N4CCCCC4)SC3=NC2=O)cc1 | 32% | 2% | 10% | /
O=C1c2cccc3c(N4CCOCC4)c([N+](=O)[O-])cc(c23)C(=O)N1c1cccc2ccccc12 | 0% | ? | 5% | -2
COc1cccc(C(=O)N2CCC(n3nccc3NC(=O)CCOc3ccccc3)CC2)c1 | -9% | 0% | ? | /
CCOC(=O)/C=C1\NC(C)(C)Cc2cc(OC)c(O)cc21 | -12% | ? | 4% | 20
COc1cc(/C=C2/C(=O)N(c3ccc(C(=O)O)cc3)N=C2C)cc(OC)c1O | -3% | 8% | 0% | /
CC1CN(C)C(c2ccccc2)C(C)C12NC(=O)NC2=O (configuration not stated) | -3% | ? | 19% | 0
Cc1ccccc1C(=O)N1CCc2cc(-c3nc(NC(=O)Cc4ccc5c(c4)OCO5)sc3C)ccc21 | -8% | ? | -17% | 1

Assay outcomes as filed in PubChem.
